Data: PubChem BioAssay (EPA / NIEHS)
“And” between values parts separate entries of the source, which are not always exact repeats. Equal entries are not always repeated. Inconclusive results are not listed. The source made the active and inactive calls. The calls were made as follows, unless noted: active = hit-call score of the fitted dose curve at least 0.9, where 1 is the maximum; inconclusive = response in the unintended direction; inactive = score below 0.9.

Tested on: DIO1 (gene 1733)
Assay: CCTE_GLTED_hDIO1: CCTE's human Deiodinase 1 (DIO1) Inhibition Assay, Great Lakes Toxicology and Ecology Division (GLTED) Lab (AID 2283987);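 also: isolated human DIO1 enzyme in a cell-free setup rather than cells; enzyme activity read as free iodide liberated from substrate via Sandell-Kolthoff colorimetry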
Procedure, shortened: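 Chemicals are tested on human DIO1 without cells for 3 h. Uninhibited enzyme frees iodide, which speeds cerium(IV) reduction by arsenic and is read by spectrophotometry.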

Row | Structure (SMILES) | AC50
1 | NS(=O)(=O)C(F)(F)C(F)(F)C(F)(F)C(F)(F)C(F)(F)C(F)(F)F | 44.3 µM (active)
2 | CCCCCCCCCCCCCC[P+](CCCC)(CCCC)CCCC | 11.5 µM (active)
3 | C=CC(=O)OCC(F)(F)C(F)(F)C(F)(F)C(F)(F)C(F)(F)C(F)(F)C(F)(F)C(F)F | 8.44 µM (active)
4 | C=C(C)C(=O)OCC(F)(F)C(F)(F)C(F)(F)C(F)F | 25.5 µM (active)
5 | CCCCCCCCCCCCC[N+](C)(C)Cc1ccccc1 | 38.7 µM (active)
6 | C=CC(=O)OCC(F)(F)C(F)(F)C(F)(F)COC(=O)C=C | 19.6 µM (active)
7 | CCCCCCCC/C=C\CCCCCCCC(=O)N(C)CC(=O)O | 95.4 µM (active)
8 | CCCCCCCCn1sc(Cl)c(Cl)c1=O | 0.411 µM (active)

Biological target: Nucleoli Translocation, AR (gene 367) (UniProt P10275)
Assay: UPITT_HCI_U2OS_AR_TIF2_Nucleoli_Antagonist: University of Pittsburgh U2OS Androgen Receptor-Transcriptional Intermediary Factor 2 (AR-TIF2) Antagonism High Content Imaging Assay for Nucleoli Translocation (AID 2283997)
Procedure, shortened: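 U2OS cells co-expressing red-fluorescent-tagged human AR and green-fluorescent-tagged TIF2, imaged by high-content microscopy for nucleolar red fluorescence. Antagonist mode against DHT; primary screen at 20 uM final (0.2% DMSO).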

Sequence of Nucleoli Translocation, AR (gene 367) (P10275 whole entry, looked up): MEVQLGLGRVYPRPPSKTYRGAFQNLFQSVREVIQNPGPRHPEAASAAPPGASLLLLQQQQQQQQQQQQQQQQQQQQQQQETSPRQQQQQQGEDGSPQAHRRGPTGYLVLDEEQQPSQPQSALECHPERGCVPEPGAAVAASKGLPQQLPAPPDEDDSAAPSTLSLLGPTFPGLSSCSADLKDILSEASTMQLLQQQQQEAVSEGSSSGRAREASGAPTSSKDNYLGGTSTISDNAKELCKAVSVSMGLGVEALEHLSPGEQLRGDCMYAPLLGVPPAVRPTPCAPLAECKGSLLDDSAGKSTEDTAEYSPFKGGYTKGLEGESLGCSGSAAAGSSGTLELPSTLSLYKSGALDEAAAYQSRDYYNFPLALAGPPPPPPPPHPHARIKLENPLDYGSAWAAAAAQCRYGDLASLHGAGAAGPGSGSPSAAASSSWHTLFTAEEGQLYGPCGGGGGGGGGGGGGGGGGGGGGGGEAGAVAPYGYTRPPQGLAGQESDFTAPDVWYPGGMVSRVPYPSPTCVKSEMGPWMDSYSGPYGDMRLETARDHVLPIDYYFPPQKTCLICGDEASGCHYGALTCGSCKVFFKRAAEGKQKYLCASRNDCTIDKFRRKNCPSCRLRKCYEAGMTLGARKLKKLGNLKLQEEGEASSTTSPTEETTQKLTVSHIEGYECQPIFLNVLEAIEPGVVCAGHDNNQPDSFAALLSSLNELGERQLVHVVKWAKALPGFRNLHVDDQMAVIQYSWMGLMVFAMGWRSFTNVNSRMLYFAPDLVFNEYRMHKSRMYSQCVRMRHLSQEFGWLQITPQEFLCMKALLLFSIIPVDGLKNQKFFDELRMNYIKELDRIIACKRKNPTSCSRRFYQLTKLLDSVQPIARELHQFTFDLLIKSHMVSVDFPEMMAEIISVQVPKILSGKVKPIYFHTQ

Row | Structure (SMILES) | AC50 | outcome
9 | CCN=C1C=CC(=C(c2ccc(N(CC)CC)cc2)c2ccc(N(CC)CC)cc2)c2ccccc21 | 1.4 µM (active) | –
10 | COCCOCCC[Si](C)(O[Si](C)(C)C)O[Si](C)(C)C | – | inactive
11 | CCCCCCCCCCCCCC[P+](CCCC)(CCCC)CCCC | 5.62 µM (active) | –
12 | CCc1ccc(C)nc1 | – | inactive
13 | CCCCCCCCCc1ccc(OCCO)cc1 | – | inactive
14 | Cc1cccc(C)n1 | – | inactive
15 | CCCCCCCCCCCCC[N+](C)(C)Cc1ccccc1 | 13.7 µM (active) | –
16 | CCCCCCCC/C=C\CCCCCCCC(=O)OCC(O)CO (stereo not drawn) | – | inactive
17 | O=C1C=CC(=O)N1c1ccccc1 | 5.44 µM (active) | –
18 | CC1CCCCC1 | – | inactive
19 | F[Si-2](F)(F)(F)(F)F | – | inactive
20 | C[C@]12CC[C@H]3C(=CCc4cc(O)ccc43)[C@@H]1CCC2=O | 0.234 µM (active) | –

Biological target: Ratio of Nucleoli Translocation and Cytoplasm, AR (gene 367) (UniProt P10275)
Assay: UPITT_HCI_U2OS_AR_TIF2_Nucleoli_Cytoplasm_Ratio_Agonist: University of Pittsburgh U2OS Androgen Receptor-Transcriptional Intermediary Factor 2 (AR-TIF2) Agonism High Content Imaging Assay for Ratio of Nucleoli Translocation and Cytoplasm (AID 2284000);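 also: hits raise the red nucleolar to cytoplasm ratio above vehicle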
Procedure, shortened: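 U2OS cells expressing RFP-tagged human AR and GFP-tagged TIF2; high-content imaging ratio of nucleolar to cytoplasmic red fluorescence, fitted as gain of signal vs DMSO. Single point at 20 uM final (0.2% DMSO); concentration-response 0.195-50 uM final (0.5% DMSO).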

Sequence of Ratio of Nucleoli Translocation and Cytoplasm, AR (gene 367) (P10275 whole entry, looked up): as above

Row | Structure (SMILES) | outcome | AC50
21 | CCN=C1C=CC(=C(c2ccc(N(CC)CC)cc2)c2ccc(N(CC)CC)cc2)c2ccccc21 | inactive | –
22 | COCCOCCC[Si](C)(O[Si](C)(C)C)O[Si](C)(C)C | inactive | –
23 | CCCCCCCCCCCCCC[P+](CCCC)(CCCC)CCCC | inactive | –
24 | CCN=c1cc2oc3cc(NCC)c(C)cc3c(-c3ccccc3C(=O)OCC)c-2cc1C | – | 13.6 µM (active)
25 | CCc1ccc(C)nc1 | inactive | –
26 | CCCCCCCCCc1ccc(OCCO)cc1 | – | 75.5 µM (active)
27 | Cc1cccc(C)n1 | inactive | –
28 | CCCCCCCCCCCCC[N+](C)(C)Cc1ccccc1 | inactive | –
29 | CCCCCCCC/C=C\CCCCCCCC(=O)OCC(O)CO (stereo not drawn) | inactive | –
30 | O=C1C=CC(=O)N1c1ccccc1 | inactive | –
31 | CC1CCCCC1 | inactive | –
32 | F[Si-2](F)(F)(F)(F)F | inactive | –
33 | C[C@]12CC[C@H]3C(=CCc4cc(O)ccc43)[C@@H]1CCC2=O | inactive | –

Tested on: not listed separately
Assay: CCTE_Harrill_HTTr_Apoptosis_MCF7: CCTE's 6-hour Apoptosis Assessment for the High-Throughput Transcriptomics (HTTr) Platform, in MCF-7 cells cultured in DMEM + 10% fetal bovine serum, Harrill Lab (AID 2284011; active = hit-call score of the fitted dose curve at least 0.9, where 1 is the maximum; inactive = score below 0.9)
Procedure, shortened: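 Apoptosis in MCF-7 cells grown in DMEM with 10% fetal bovine serum was scored after a six hour exposure by high content imaging of caspase-3/7 activation (CellEvent Caspase 3/7 Green), with DMSO serving as negative control and baseline.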

Row | Structure (SMILES) | outcome | AC50
34 | CN(C)C(C)(C)CO | inactive | –
35 | CCN=C1C=CC(=C(c2ccc(N(CC)CC)cc2)c2ccc(N(CC)CC)cc2)c2ccccc21 | inactive | –
36 | CC(C)(C)c1cc(CCC(=O)OCC(COC(=O)CCc2cc(C(C)(C)C)c(O)c(C(C)(C)C)c2)(COC(=O)CCc2cc(C(C)(C)C)c(O)c(C(C)(C)C)c2)COC(=O)CCc2cc(C(C)(C)C)c(O)c(C(C)(C)C)c2)cc(C(C)(C)C)c1O | inactive | –
37 | CCN=c1cc2oc3cc(NCC)c(C)cc3c(-c3ccccc3C(=O)OCC)c-2cc1C | – | 96.9 nM (active) and 51.2 nM (active)
38 | CCc1ccc(C)nc1 | inactive | –
39 | CCCCCCCCCc1ccc(OCCO)cc1 | inactive | –
40 | Cc1cccc(C)n1 | inactive | –
41 | CN(N=O)C(=O)N[C@@H]1[C@@H](O)[C@H](O)[C@@H](CO)O[C@@H]1O | inactive | –
42 | CCCCCCCCCCCCC[N+](C)(C)Cc1ccccc1 | inactive | –
43 | CCCCCCCCCCCCCCCCC | inactive | –
44 | CSc1ccc(O)cc1C | inactive | –
45 | Cc1cnccn1 | inactive | –
46 | CCC(Cc1c(I)cc(I)c(N)c1I)C(=O)O (stereo not drawn) | inactive | –
47 | CC(=O)CCC(C)C | inactive | –
48 | Cc1ccc(O)c(-n2nc3ccccc3n2)c1 | inactive | –
49 | CCCCCCCC/C=C\CCCCCCCC(=O)N(C)CC(=O)O | inactive | –
50 | Cc1cc(=O)[nH]c(C(C)C)n1 | inactive | –
51 | CSc1ccc(Cl)cc1 | inactive | –
52 | CCCCC(CC)COC(=O)c1ccc(N(C)C)cc1 (stereo not drawn) | inactive | –
53 | CCCCCCCCn1sc(Cl)c(Cl)c1=O | inactive | –
54 | O=C(c1ccccc1)c1ccc(O)cc1O | inactive | –
55 | CC1CCCCC1 | inactive | –
56 | O=S(=O)(O)c1ccc(Cl)cc1 | inactive | –
57 | C[C@]12CC[C@H]3C(=CCc4cc(O)ccc43)[C@@H]1CCC2=O | inactive | –
58 | Brc1ccccn1 | inactive | –
59 | CCOC(=O)C1CC(=O)C(=C(O)C2CC2)C(=O)C1 (stereo not drawn) | inactive | –

Tested on: not listed separately
Assay: CCTE_Harrill_HTTr_CellCount_MCF7: CCTE's Cell Proliferation Assessment for the High-Throughput Transcriptomics (HTTr) Platform, Harrill Lab (AID 2284012);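 also: cells exposed to compound for six hours; intended direction is loss of nuclei count meaning fewer cells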
Procedure, shortened: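 MCF7 cells exposed 6 hours to an eight-point dilution series; Hoechst-stained nuclei counted by high-content imaging. Bidirectional curve fitting against DMSO baseline.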

Row | Structure (SMILES) | outcome | AC50
60 | CN(C)C(C)(C)CO | inactive | –
61 | CCN=C1C=CC(=C(c2ccc(N(CC)CC)cc2)c2ccc(N(CC)CC)cc2)c2ccccc21 | – | 92.2 µM (active)
62 | CC(C)(C)c1cc(CCC(=O)OCC(COC(=O)CCc2cc(C(C)(C)C)c(O)c(C(C)(C)C)c2)(COC(=O)CCc2cc(C(C)(C)C)c(O)c(C(C)(C)C)c2)COC(=O)CCc2cc(C(C)(C)C)c(O)c(C(C)(C)C)c2)cc(C(C)(C)C)c1O | inactive | –
63 | CCN=c1cc2oc3cc(NCC)c(C)cc3c(-c3ccccc3C(=O)OCC)c-2cc1C | inactive | –
64 | CCc1ccc(C)nc1 | inactive | –
65 | CCCCCCCCCc1ccc(OCCO)cc1 | inactive | –
66 | Cc1cccc(C)n1 | inactive | –
67 | CN(N=O)C(=O)N[C@@H]1[C@@H](O)[C@H](O)[C@@H](CO)O[C@@H]1O | inactive | –
68 | CCCCCCCCCCCCC[N+](C)(C)Cc1ccccc1 | inactive | –
69 | CSc1ccc(O)cc1C | inactive | –
70 | Cc1cnccn1 | inactive | –
71 | CC(=O)CCC(C)C | inactive | –
72 | Cc1ccc(O)c(-n2nc3ccccc3n2)c1 | inactive | –
73 | CCCCCCCC/C=C\CCCCCCCC(=O)N(C)CC(=O)O | inactive | –
74 | Cc1cc(=O)[nH]c(C(C)C)n1 | inactive | –
75 | CCCCCCCCn1sc(Cl)c(Cl)c1=O | inactive | –
76 | CC1CCCCC1 | inactive | –
77 | C[C@]12CC[C@H]3C(=CCc4cc(O)ccc43)[C@@H]1CCC2=O | inactive | –
78 | Brc1ccccn1 | inactive | –
